Source: PubChem BioAssay
Activity calls are given as the source filed them. Unless noted, how the calls were made is not given here.

What was measured:
[1] = compounds binding Alexa647 anti-His antibody – biochemical, small-molecule microarray, 635 nm fluorescence, artefact control for SMM control protein annotation, primary screen (AID 1128); settings: higher = more signal;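 further: score merges feature fluorescence with signal-to-noise for each printed compound spot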
[2] = test system: Human papillomavirus type 1a E7 protein (residues 1-88); experiment: HPV1a E7 small-molecule binders, primary screen, biochemical, small-molecule microarray, residues 1-88, 635 nm (AID 1129); settings: small-molecule microarray binding, fluorescence 635 nm; higher = more signal
[3] = molecular target: Focal adhesion kinase 1 (Homo sapiens) (UniProt Q05397); experiment: PTK2 protein binding on printed compound slides – biochemical, small-molecule microarray, 635/667 nm fluorescence, BSA, DTT, primary screen (AID 1130); settings: 635 nm fluorescence, higher = more signal;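 further: composite of spot emission at 667 nm and signal to noise over triplicate slides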
Sequence of Focal adhesion kinase 1 (Homo sapiens) (Q05397 whole entry, looked up): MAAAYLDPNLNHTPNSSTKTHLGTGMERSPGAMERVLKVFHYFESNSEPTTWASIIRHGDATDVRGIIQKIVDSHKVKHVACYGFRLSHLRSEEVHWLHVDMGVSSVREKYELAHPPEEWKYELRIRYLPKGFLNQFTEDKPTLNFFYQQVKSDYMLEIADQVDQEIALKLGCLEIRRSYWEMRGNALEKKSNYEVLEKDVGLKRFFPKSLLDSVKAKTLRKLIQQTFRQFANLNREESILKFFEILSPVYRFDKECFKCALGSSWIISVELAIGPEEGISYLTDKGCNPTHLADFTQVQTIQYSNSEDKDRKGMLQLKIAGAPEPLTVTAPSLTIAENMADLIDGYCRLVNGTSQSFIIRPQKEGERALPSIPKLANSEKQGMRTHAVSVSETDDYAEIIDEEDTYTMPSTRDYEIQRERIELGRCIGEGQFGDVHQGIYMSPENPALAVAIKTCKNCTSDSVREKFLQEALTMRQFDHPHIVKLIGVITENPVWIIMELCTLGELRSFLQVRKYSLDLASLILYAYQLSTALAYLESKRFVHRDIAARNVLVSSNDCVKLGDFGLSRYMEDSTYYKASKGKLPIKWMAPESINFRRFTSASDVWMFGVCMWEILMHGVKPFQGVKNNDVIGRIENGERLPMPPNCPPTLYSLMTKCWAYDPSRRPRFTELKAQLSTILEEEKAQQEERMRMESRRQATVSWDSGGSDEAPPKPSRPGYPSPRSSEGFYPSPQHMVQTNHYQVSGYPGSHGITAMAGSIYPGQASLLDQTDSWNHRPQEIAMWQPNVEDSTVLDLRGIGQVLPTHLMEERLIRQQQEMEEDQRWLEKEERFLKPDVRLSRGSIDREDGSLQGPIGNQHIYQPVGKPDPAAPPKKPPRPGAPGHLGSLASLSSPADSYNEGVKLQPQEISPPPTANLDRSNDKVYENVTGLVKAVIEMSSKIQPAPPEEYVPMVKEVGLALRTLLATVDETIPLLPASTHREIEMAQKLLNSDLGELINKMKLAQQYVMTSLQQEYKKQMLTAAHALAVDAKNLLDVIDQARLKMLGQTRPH

[4] = test system: Fibrinogen (Alexa647-labelled); experiment: Alexa647-fibrinogen binding to printed small molecules – biochemical, small-molecule microarray, 635/667 nm fluorescence, artefact control for SMM control-protein annotation, profiling panel (AID 1131); settings: fibrinogen-A647 binding fluorescence, higher = more signal;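 further: z-score merges 667 nm fluorescence with per-spot signal-to-noise over triplicate slides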
[5] = molecular target: Follistatin (Homo sapiens) (UniProt P19883); experiment: FST protein binding to printed compounds – biochemical, small-molecule microarray, 635/667 nm fluorescence, primary screen (AID 1132); settings: 635 nm fluorescence, higher = more signal
Sequence of Follistatin (Homo sapiens) (P19883 whole entry, looked up): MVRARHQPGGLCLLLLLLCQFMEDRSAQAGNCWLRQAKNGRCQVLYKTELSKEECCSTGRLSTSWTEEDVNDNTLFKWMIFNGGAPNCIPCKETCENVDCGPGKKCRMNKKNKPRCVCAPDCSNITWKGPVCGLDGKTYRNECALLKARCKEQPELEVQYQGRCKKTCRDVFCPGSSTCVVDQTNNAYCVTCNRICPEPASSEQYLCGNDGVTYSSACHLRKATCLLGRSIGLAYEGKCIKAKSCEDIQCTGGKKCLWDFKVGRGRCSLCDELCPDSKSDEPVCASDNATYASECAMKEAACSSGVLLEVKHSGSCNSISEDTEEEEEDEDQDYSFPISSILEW

[6] = molecular target: Fibroblast growth factor 2 (Homo sapiens) (UniProt P09038); experiment: basic fibroblast growth factor binding to printed compounds – biochemical, small-molecule microarray, 635/667 nm fluorescence, primary screen (AID 1133); settings: FGF2, fluorescence 635/667, higher = more signal
Sequence of Fibroblast growth factor 2 (Homo sapiens) (P09038 whole entry, looked up): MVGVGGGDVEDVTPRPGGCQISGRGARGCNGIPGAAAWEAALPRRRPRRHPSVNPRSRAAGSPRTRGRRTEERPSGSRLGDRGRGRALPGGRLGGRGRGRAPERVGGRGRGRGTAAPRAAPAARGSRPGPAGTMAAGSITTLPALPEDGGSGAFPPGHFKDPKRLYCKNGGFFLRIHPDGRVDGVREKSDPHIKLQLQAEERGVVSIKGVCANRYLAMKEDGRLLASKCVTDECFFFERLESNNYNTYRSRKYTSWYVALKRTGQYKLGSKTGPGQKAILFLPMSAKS

[7] = JC-1 mitochondrial potential readout, lung cancer cells – cell-based, A549, JC-1 fluorescence, basal, 24 h, 100 nL, profiling panel (AID 1138); settings: higher = more signal;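 further: A549 lung adenocarcinoma cells under basal conditions with no added stimulus; test concentration not given here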
Lefty1 = Lefty1 protein binding to printed compounds – biochemical, small-molecule microarray, 635/667 nm fluorescence, primary screen (AID 1139); settings: fluorescence 635/667, higher = more signal
[8] = test system: wheat germ agglutinin (Triticum aestivum), Alexa647-labelled; experiment: Alexa647-WGA lectin binding to printed small molecules – biochemical, small-molecule microarray, 635/667 nm fluorescence, artefact control for SMM control-protein annotation, profiling panel (AID 1140); settings: WGA-A647 binding, 635 nm fluorescence, higher = more signal;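 further: score merges 667 nm feature emission with signal to noise over triplicate slides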
[9] = molecular target: Luciferin 4-monooxygenase (Photinus pyralis) (UniProt P08659); experiment: inhibition of purified Photinus pyralis luciferase – biochemical, luminescence, purified enzyme, 2006 set, primary screen (AID 1141); settings: purified firefly luciferase, SteadyGlo luminescence, 30 min; higher = more signal, called active from +8 up or from −8 down;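 further: cell-free assay with purified firefly luciferase at 100 ng per well in PBS; test concentration not given here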
Sequence of Luciferin 4-monooxygenase (Photinus pyralis) (P08659 whole entry, looked up): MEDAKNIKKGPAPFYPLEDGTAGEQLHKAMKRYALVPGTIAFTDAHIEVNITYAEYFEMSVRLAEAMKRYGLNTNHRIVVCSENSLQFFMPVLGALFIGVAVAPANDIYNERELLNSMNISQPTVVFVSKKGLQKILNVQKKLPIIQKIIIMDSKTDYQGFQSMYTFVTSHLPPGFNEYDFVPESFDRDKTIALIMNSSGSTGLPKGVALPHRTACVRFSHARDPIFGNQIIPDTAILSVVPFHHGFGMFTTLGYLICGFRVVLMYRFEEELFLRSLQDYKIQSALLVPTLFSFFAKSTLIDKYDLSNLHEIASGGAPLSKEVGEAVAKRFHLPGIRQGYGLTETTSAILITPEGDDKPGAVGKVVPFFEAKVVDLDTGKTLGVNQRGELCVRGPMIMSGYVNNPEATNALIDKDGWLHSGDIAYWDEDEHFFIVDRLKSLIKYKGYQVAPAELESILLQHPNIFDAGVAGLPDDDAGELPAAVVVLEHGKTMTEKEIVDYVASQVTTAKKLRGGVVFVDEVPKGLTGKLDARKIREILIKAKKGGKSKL

[10] = test system: Wnt5a (protein binding on small-molecule microarray); experiment: small molecules binding Wnt5a protein – biophysical, small-molecule microarray, 635/667 nm fluorescence, primary screen (AID 1142); settings: 635 nm fluorescence, higher = more signal;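 further: fluorescence read at 667 nm with signal to noise per printed feature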
[11] = ATP-based viability of Huh7 replicon cells – cell-based, CellTiter-Glo luminescence, basal, 48 h, cytotoxicity control for HCV replication inhibitor project, primary screen (AID 1143); settings: higher = more signal, called active from +8 up or from −8 down;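 further: Huh7 hepatoma cells carrying a hepatitis C replication reporter with no stimulus; test concentration not given here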
[12] = Pseudomonas biofilm growth suppression – PAO1 strain, BacTiter-Glo luminescence, LB-PBS, primary screen (AID 1144); settings: P. aeruginosa PAO1 biofilm, 12 h, higher = more signal
[13] = basal CRE-LacZ reporter activity in PC12 – cell-based, unstimulated, primary screen (AID 1145); settings: no forskolin, luminescence, 4.5 h, higher = more signal, called active from +8 up or from −8 down
[14] = forskolin-driven CRE-LacZ activity in PC12 – cell-based, CRE-LacZ reporter, forskolin-stimulated, primary screen (AID 1146); settings: luminescence, 4.5 h, higher = more signal, called active from +8 up or from −8 down;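 further: PC12 cells with 6xCRE LacZ reporter stimulated by forskolin 10 µM; beta-galactosidase reporter signal reflecting CREB driven transcription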
[15] = molecular target: Streptavidin (Streptomyces avidinii) (UniProt P22629); experiment: compounds binding control protein streptavidin – biophysical, small-molecule microarray, 635/667 nm fluorescence, artefact control for SMM compound annotation, primary screen (AID 1147); settings: higher = more signal;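 further: signal reflects streptavidin binding to arrayed compounds as a control protein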
Sequence of Streptavidin (Streptomyces avidinii) (P22629 whole entry, looked up): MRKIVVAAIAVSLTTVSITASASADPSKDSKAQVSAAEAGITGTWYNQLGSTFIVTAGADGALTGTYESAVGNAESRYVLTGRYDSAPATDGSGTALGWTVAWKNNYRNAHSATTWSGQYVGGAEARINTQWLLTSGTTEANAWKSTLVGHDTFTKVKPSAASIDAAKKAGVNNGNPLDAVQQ

[16] = probe aInhba binding on compound microarray – biochemical, small-molecule microarray, 635/667 nm fluorescence, primary screen (AID 1148); settings: higher = more signal;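 further: score merges 667nm spot fluorescence with signal-to-noise for antibody binding to printed compounds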
Torsin-1A (Homo sapiens) [17] = molecular target: Torsin-1A (Homo sapiens) (UniProt O14656); experiment: TOR1A wild-type binding on microarray – cell lysate, small-molecule microarray, lysate, 635/667 nm, primary screen (AID 1149); settings: COS7 hTOR1A-WT lysate, 635 nm fluorescence, higher = more signal
Sequence of Torsin-1A (Homo sapiens) (O14656 whole entry, looked up): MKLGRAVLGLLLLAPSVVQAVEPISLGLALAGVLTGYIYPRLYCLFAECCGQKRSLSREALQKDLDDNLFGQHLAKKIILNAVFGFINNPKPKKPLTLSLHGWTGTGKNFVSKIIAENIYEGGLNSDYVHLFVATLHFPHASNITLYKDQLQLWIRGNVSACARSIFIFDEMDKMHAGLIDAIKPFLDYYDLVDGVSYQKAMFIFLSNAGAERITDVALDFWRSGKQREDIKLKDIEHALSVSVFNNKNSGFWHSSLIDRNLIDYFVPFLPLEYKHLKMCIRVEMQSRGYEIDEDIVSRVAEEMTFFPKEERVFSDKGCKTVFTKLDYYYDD

Torsin-1A (Homo sapiens) [18] = molecular target: Torsin-1A (Homo sapiens) (UniProt O14656); experiment: torsin A mutant lysate binding on microarrays – cell lysate, small-molecule microarray, COS7 lysate, 635/667 nm fluorescence, primary screen (AID 1150); settings: COS7 hTOR1A mutant lysate, 635 nm fluorescence, higher = more signal;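 further: score pools 667 nm emission and signal to noise measuring lysate protein binding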
[19] = test system: Sonic hedgehog protein (Shh); experiment: Sonic hedgehog microarray binding compounds – biochemical, small-molecule microarray, 635/667 nm fluorescence, primary screen (AID 1151); settings: 635 nm fluorescence, higher = more signal;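 further: Shh protein binding to compounds spotted on small-molecule microarray slides; score combines spot fluorescence intensity with signal-to-noise across triplicate slides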

SMILES	composite z-score [1]	composite z-score [2]	composite z-score [3]	composite z-score [4]	composite z-score [5]	composite z-score [6]	z-score [7]	composite z-score (Lefty1)	composite z-score [8]	z-score [9]	composite z-score [10]	z-score [11]	z-score [12]	z-score [13]	z-score [14]	composite z-score [15]	composite z-score [16]	composite z-score (Torsin-1A (Homo sapiens) [17])	composite z-score (Torsin-1A (Homo sapiens) [18])	composite z-score [19]
COc1ccc(C(O)C2C=CC3C(=O)N(c4ccccc4)C(=O)C3N2Nc2ccccc2)c2ccccc12 (stereo not given)	2.08	1.12	0.592	-0.833	0.037	-0.702	-0.284	-0.0743	0.285	-0.597 (inactive)	0.145	-2.42 (inactive)	-1.12 (inactive)	0.24 (inactive)	1.79 (inactive)	0.632	0.382	-0.175	0.15	-0.506
O=C1O[C@@H](c2ccccc2)[C@@H](c2ccccc2)N2[C@@H](c3ccc(O)cc3)[C@]3(C(=O)Nc4ccccc43)[C@@H](C(=O)NC[C@H](O)c3ccccc3)[C@H]12	2.07	-0.366	0.0943	-0.406	1.02	0.797	0.411	0.266	0.0576	0.807 (inactive)	0.062	-2.34 (inactive)	0.184 (inactive)	0.0921 (inactive)	0.175 (inactive)	-0.26	-0.176	-1	0.371	0.142
Cc1ccc(N2C(=O)c3ccccc3[C@](C)(C(=O)NCCN3CCOCC3)[C@@H]2c2ccc(CO)cc2)nc1	0.267	-1.74	-1.16	-1.02	-0.419	-0.833	-0.807	-1.26	-1.32	0.952 (inactive)	-0.538	-0.28 (inactive)	-0.398 (inactive)	-0.258 (inactive)	-0.37 (inactive)	-0.932	-0.211	-2.51	-1.62	0.465
O=C(NCc1ccccc1)[C@@H]1c2ccccc2C(=O)N(C2CCCCC2)[C@H]1c1ccc(CO)cc1	0.61	1.01	0.405	-0.0594	1.29	0.487	2.15	0.917	0.803	-0.441 (inactive)	0.191	-1.08 (inactive)	0.583 (inactive)	0.234 (inactive)	0.174 (inactive)	-0.395	-0.352	0.113	1.11	1.4
C=CCC(OC(C)=O)[C@@H]1[C@@H](N(Cc2cc3ccccc3o2)C(=O)c2ccc(-c3ccccc3)cc2)c2cc(OCCCO)ccc2N1C(=O)Cc1ccc2ccccc2c1 (stereo not given in full)	0.708	-0.321	-0.0252	0.186	0.386	-0.0741	1.33	-0.0934	0.34	-0.729 (inactive)	-0.172	0.0758 (inactive)	0.19 (inactive)	1.85 (inactive)	0.874 (inactive)	0.0693	0.0963	-0.635	-0.0864	-0.076
